High-throughput results (PubChem BioAssay)
Rows were chosen to be rich in hits. Some 27% of all compounds tested hit in one or more screens of this group.
CYP2C9 act – activators of human CYP2C9. P11712. recombinant CYP2C9, luciferin-H conversion, luminescence; active compounds read high; factor 1 = untreated enzyme, 0 = blocked. activation factor at 5 µM. 96,000 compounds, 1.4% hits. AID 1024;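 active means activation factor of 2 or more for CYP2C9 at a 5 µM dose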;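 further: 0 = sulfaphenazole-blocked wells and 1 = vehicle-only wells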
Target sequence (P11712 whole entry, looked up): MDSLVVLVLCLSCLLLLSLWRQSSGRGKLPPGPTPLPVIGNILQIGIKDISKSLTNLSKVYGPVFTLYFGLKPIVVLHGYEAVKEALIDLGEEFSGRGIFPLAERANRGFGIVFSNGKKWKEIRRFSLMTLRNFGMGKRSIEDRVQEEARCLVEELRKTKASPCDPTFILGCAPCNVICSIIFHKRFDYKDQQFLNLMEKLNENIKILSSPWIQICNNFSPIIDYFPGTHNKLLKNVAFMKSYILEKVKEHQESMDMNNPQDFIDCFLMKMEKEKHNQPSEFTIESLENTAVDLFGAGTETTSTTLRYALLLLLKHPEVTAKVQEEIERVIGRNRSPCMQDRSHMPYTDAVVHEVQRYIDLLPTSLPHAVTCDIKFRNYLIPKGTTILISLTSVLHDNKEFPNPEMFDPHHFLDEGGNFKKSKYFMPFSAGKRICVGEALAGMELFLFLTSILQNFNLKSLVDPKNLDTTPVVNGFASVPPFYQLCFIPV
sEH activator – increases human soluble epoxide hydrolase activity | P34913 | purified human sEH enzymatic activity, activator screen | activation, % at 2 µM | 91,000 compounds, 0.04% hits | AID 717; in the data active means activation above about 37%
CYP2C9 inhib – blocks human cytochrome P450 2C9; P11712; CYP2C9 Supersomes, luciferin-H conversion, luminescence; inhibition, % at 5 µM; 96,000 compounds, 20% hits; AID 777;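 active means blocking of liver enzyme CYP2C9 beyond about 50% at 5 µM, limit read from the data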
CYP2C19 inhib – blocks human cytochrome P450 2C19; P33261; inhibition, % at 5 µM; AID 778; 96,000 compounds, 21% hits; CYP2C19 Supersomes, luciferin-H EGE luminescence, 30 min;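 active means CYP2C19 inhibition above a set limit at 5 µM in the primary screen, cut at about 50% in these data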;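 further: plate controls were negative control wells for no effect and 2.5 mM tranylcypromine positive control for full effect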
CYP2C19 act – increases human CYP2C19 enzyme activity; recombinant CYP2C19, luciferin-H EGE luminescence; active compounds read high; 0 = fully inhibited enzyme, 1 = untreated enzyme; P33261; AID 1025; 96,000 tested, under 10 active; activation factor at 5 µM;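 active means activation factor of at least 2 at 5 µM in the primary screen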;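 further: 0 = wells with 2.5 mM tranylcypromine and 1 = vehicle-only wells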
sEH inhibitor – soluble epoxide hydrolase (human) inhibition; P34913; inhibition, % at 2 µM; 91,000 compounds, 0.34% hits; recombinant human sEH enzymatic activity assay; in the data active means inhibition above about 80%
The depositor's hits bear a star; nt = not tested or not shown.

SMILES	CYP2C9 act	sEH activator	CYP2C9 inhib	CYP2C19 inhib	CYP2C19 act	sEH inhibitor
CCc1nnc(NC(=O)C2CCCN2C(=O)NC2CCCCC2)s1 (stereo unspecified)	0.9	0.5	6.1	-2.5	1	-2.0
O=C(CCN1C(=O)c2ccccc2C1=O)OCn1nnc2ccccc2c1=O	1.3	8.5	-26.1	-2.6	1	-6.8
CN(C)S(=O)(=O)c1ccc(C(=O)OCC(=O)Nc2ccccc2OC(F)F)cc1	0.4	-2.1	58.2*	8.1	0.9	3.3
CCCc1ccc(-c2cc(C(=O)NCCc3ccc(S(N)(=O)=O)cc3)c3ccccc3n2)cc1	0	7.7	98.0*	44.9	0.6	-4.8
O=[N+]([O-])c1ccc(Nc2nc(N/N=C\c3ccc4c(c3)OCO4)nc(N3CCCCC3)n2)cc1	0.6	5.7	37.6	9.6	0.9	-2.8
Cc1ccc(Nc2nnns2)cc1C	0.7	-6.7	34.5	39.8	0.6	9.7
Cn1c(=O)[nH]c(=O)c2c1nc(Br)n2CCCO	0.5	8.8	46.5	-2.1	1	-10.1
CC(=O)OCCN1C(=O)c2cccnc2C1=O	1.2	-9.4	-19.9	-14.7	1.1	12.1
CCOC(=O)CSc1nc2ccc(NC(C)=O)cc2s1	0.3	-11.2	72.4*	56.7*	0.4	11.7
CCOC(=O)N1CCN(S(=O)(=O)c2ccc3[nH]c(=O)sc3c2)CC1	1.2	nt	-20.8	19.6	0.8	nt
COCCCn1c(SCC(=O)NC(C)C)nnc1-c1ccccc1	1.1	-5.3	-6.5	4.6	1	6.6
CCOC(=O)c1c(NC(=S)NC(=O)c2ccc(Cn3cc(Cl)cn3)o2)sc2c1CCCCC2	0.6	4.1	36.6	4.4	1	-1.5
O/N=C1/CCc2nonc2/C1=N/O	1.1	-11.3	-5.1	-11.3	1.1	10.8
CC(C)(C)c1ccc(S(=O)(=O)N2CCN(CCC#N)CC2)cc1	1.4	nt	-38.1	50.0*	0.5	nt
CC(C)NC(=O)c1onc(CSc2cccc3ccccc23)c1C(=O)O	0	-6.3	95.2*	31.8	0.7	11.6
CC(=O)N1CCCc2cc(S(=O)(=O)NC(C(=O)NC(C)c3ccccc3)C(C)C)ccc21 (stereo unspecified)	0.9	nt	12.7	10.1	0.9	nt
CCN(CC)c1ccc(NC(=O)OC)cc1	0.4	5.7	62.6*	9.6	0.9	-3.3
COc1ccc(CCNC(=O)c2ccc(Cl)cc2Cl)cc1	0.9	3.7	6.1	88.6*	0.1	-0.9
CSc1nc(Oc2ccccc2)c2sccc2n1	0.4	1.9	60.0*	9.6	0.9	0.4
COc1cccc(CNC(=O)CN(C)S(=O)(=O)c2cnc[nH]2)c1	0.2	-7.1	78.9*	98.7*	0	9.0
CC(=O)/C(=N/Nc1cccc(C)c1)N1CCOCC1	0.3	-0.6	67.5*	66.6*	0.3	3.3
COc1ccc(OC)c(N(CC(=O)N2CCN(c3cc(Cl)ccc3C)CC2)S(C)(=O)=O)c1	1.2	-6.8	-20.4	19.3	0.8	10.2
CCCC(=O)NC(=S)Nc1ccccc1F	0.7	-8.0	29.0	42.0	0.6	8.8
COC(=O)COc1ccc(S(=O)(=O)N2CCN(c3ccc(F)cc3)CC2)cc1	0.5	14.5	46.2	24.1	0.8	-16.7
C=CCn1c(SCC(=O)Nc2ccccc2C)nnc1-c1ccncc1	0.8	-8.0	23.1	74.4*	0.3	8.2
O=C(NCCOc1nc(N2CCCCC2)nc(N2CCOCC2)n1)Nc1ccccc1	0.3	1.9	69.0*	37.8	0.6	-3.9
O=C(Nc1ccc(-c2nc3cc(NC(=O)c4cccs4)ccc3o2)cc1)c1cccs1	1	-16.9	-3.9	-3.4	1	14.4
COc1ccc(OC)c(NS(=O)(=O)c2ccc3c(c2)n(C)c(=O)n3C)c1	0.5	-1.0	45.2	77.9*	0.2	-1.5
Cn1cccc1Cc1nnc(SCC(=O)Nc2ccc3c(c2)OCCO3)n1-c1ccc(F)cc1	0.7	nt	30.1	17.6	0.8	nt
COc1ccc(OC)c(NC(=O)CSc2nnnn2-c2ccc3c(c2)OCO3)c1	1.1	0.8	-6.2	3.7	1	-0.5
